Reference: publication PMC4336329 (PLoS ONE, 2015)
Out of some 310,000 compounds screened, about 14,000 (4.5%) showed an effect of 50% or more. Effects have a minus sign here. What follows is part of a selection rich in strong results, with near analogues and random picks from the rest.

The molecules below were run against human ether-à-go-go-related gene (hERG) potassium channel (human, UniProt Q12809) (assay: primary screen, population patch clamp on CHO cells stably expressing hERG; higher = less effect of the substance).
Chain of human ether-à-go-go-related gene (hERG) potassium channel (Q12809 whole entry, looked up): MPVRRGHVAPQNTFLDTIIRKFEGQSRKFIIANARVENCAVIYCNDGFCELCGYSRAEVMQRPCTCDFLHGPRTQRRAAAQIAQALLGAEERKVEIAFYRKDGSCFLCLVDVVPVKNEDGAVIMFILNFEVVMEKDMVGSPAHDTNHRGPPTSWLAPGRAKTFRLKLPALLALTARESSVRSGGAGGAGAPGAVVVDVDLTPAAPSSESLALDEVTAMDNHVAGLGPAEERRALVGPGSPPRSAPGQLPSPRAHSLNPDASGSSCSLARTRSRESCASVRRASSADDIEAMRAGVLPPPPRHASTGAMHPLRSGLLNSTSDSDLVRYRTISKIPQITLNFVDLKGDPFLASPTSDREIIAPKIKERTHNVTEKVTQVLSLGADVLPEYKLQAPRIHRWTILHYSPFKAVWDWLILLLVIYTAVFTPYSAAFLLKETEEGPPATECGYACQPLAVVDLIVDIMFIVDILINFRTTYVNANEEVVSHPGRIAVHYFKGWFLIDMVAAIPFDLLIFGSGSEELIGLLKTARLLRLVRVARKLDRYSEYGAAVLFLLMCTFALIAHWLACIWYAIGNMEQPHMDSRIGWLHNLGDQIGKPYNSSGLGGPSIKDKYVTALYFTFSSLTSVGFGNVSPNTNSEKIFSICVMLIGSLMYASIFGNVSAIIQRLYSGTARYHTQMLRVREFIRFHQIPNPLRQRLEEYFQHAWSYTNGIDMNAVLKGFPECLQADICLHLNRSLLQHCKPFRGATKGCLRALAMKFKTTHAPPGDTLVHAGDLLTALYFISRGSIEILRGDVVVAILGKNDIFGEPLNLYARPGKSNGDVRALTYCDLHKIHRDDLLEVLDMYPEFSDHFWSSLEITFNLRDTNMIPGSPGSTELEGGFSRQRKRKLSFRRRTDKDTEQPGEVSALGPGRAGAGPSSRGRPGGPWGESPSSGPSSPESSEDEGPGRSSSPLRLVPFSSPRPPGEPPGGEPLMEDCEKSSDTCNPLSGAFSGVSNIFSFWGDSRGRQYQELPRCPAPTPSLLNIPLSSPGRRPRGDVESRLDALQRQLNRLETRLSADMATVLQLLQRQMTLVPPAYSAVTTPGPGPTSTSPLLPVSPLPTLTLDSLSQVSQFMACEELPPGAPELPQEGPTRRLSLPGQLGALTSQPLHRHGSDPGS
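Note: peak tail current of the secondary pulse compared with the same well before compound.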

Row | Compound | hERG current change (%, negative = inhibition) at 10uM
1 | Cc1nn(C)cc1C(C)Nc1nc2nonc2nc1N1CCCCC1 (stereo not drawn) | 0.196%
2 | COc1ccc(C2=NOC(Cn3nc(C(=O)NCc4ccc5c(c4)OCO5)cc3-c3ccccc3)C2)cc1 (stereo not drawn) | -17.4%
3 | Cn1c(N)c(C(=O)COC(=O)CSc2ccccc2)c(=O)n(C)c1=O | -33.6%
4 | O=S(=O)(/C=C/c1ccccc1)N1CCOCC1 | 7.65%
5 | CCOc1cc(CN2CCN(CCc3ccccc3)C(CCO)C2)ccc1OC (stereo not drawn) | -66.5%
6 | O=C(NC(=S)Nc1ccc2nc[nH]c2c1)c1ccccc1 | 12.4%
7 | COc1ccccc1C1C(C#N)=C(N)Oc2cc(C)n(Cc3ccccn3)c(=O)c21 (stereo not drawn) | -2.81%
8 | Cc1nnc2n(c1=O)N=C(c1ccc(Cl)cc1)CS2 | 6.25%
9 | N#CCC(=O)N/N=C/c1ccc(OCc2ccccc2)cc1 | 11.3%
10 | O=C(CN1CCOCC1)Nc1ncc(Cc2cccc(Cl)c2)s1 | -43%
11 | CCOC(=O)C1(Cc2ccc(Cl)cc2)CCN(C(=O)c2sc(C)nc2C)CC1 | -52.9%
12 | O=C(CN(C(=O)C1CSC(=O)C1)c1cccc(F)c1)NCc1ccc2c(c1)OCO2 (stereo not drawn) | -14.7%
13 | Cc1ccccc1N1CCN(C2CCCN(C(=O)CCC(F)(F)F)C2)CC1 (stereo not drawn) | -47.3%
14 | O=C(CC(=O)Nc1ccc(Cl)cc1)N/N=C\c1cccc(F)c1 | 16.6%
15 | Cc1ccc(-c2noc(-c3ccccc3C(=O)N3CCCC3)n2)cc1 | -32.3%
16 | CN(C(=O)COC(=O)c1ccccc1NC(=O)c1ccco1)C1CCS(=O)(=O)C1 (stereo not drawn) | -62.3%
17 | N#CC1(NC(=O)COC(=O)c2cc([N+](=O)[O-])ccc2N2CCCC2)CCCCC1 | -29.8%
18 | C=CCOc1nc2c(c(=O)n(Cc3ccc(Cl)cc3)c(=O)n2C)n1C | -2.66%
19 | O=C1CC(NS(=O)(=O)c2cccs2)CN1c1cccc(F)c1 (stereo not drawn) | -6.29%
20 | CC1=C[C@@H](C)[C@@H](c2ccc(C(F)(F)F)cc2)OC1=O | 7.01%
21 | Cc1ccc(S(=O)(=O)N2CCN(S(=O)(=O)c3ccc4c(c3)OCCO4)CC2)cc1 | 8.43%
22 | CC1=C(C(=O)Nc2ccccc2)C(c2cccs2)NC(=O)N1 (stereo not drawn) | 15.6%
23 | O=C(c1ccc(N2CCN(C3CC(=O)N(c4ccc(F)cc4)C3=O)CC2)cc1)c1cccnc1 (stereo not drawn) | -50.6%
24 | CC(C)Cc1nnc(NC(=O)c2ccc(N3CCCC3=O)cc2)s1 | 2.3%
25 | CC(CCc1ccccc1)NC(=O)Cc1ccc(Br)cc1 (stereo not drawn) | 8.87%
26 | COc1c(C)cc(C(=O)C2CCCN(S(=O)(=O)c3c(C)noc3C)C2)cc1C (stereo not drawn) | -2.78%

Row | Compound | hERG current change (%, negative = inhibition) at 10uM
27 | COc1ccc(C)cc1S(=O)(=O)NCCc1ccccc1 | -28.3%
28 | CCOC(=O)CSc1nc(-c2ccc3c(c2)OCO3)ccc1C#N | 7.3%
29 | Cc1cc2c(cc1S(=O)(=O)Nc1ccc(OC(F)(F)F)cc1)OCC(=O)N2 | -42.5%
30 | CCN1CCCC1CNC1=NCCCCC1 (stereo not drawn) | 7.64%
31 | CC(C)/C=C/C(=O)N1CCC(N2CCC(C(=O)N3CCOCC3)CC2)CC1 | 11%
32 | O=C(Nc1nnc(CCN2CCCCC2)s1)c1ccc(Br)cc1 | -51.4%
33 | NC(=O)c1nsc(C(=O)N(c2ccc3c(c2)OCO3)C(C(=O)NCC2CCCO2)c2ccc(F)cc2)c1N (stereo not drawn) | -8.25%
34 | COc1cc(OC)c(C(=O)Nc2cc(Cl)ccc2-n2cncn2)cc1OC | -55%
35 | O=C(Nc1ccccc1F)c1ccc(CN2CCc3ccccc3C2)cc1 | 13.7%
36 | NC(=O)C(c1ccccn1)c1ncc(C(F)(F)F)cc1Cl (stereo not drawn) | 11.7%
37 | OCCC1CN(Cc2cccc3nonc23)CCN1C1CCCCC1 (stereo not drawn) | -5.74%
38 | CCCCN1C(=O)C(NC(=O)C2CC2)(C(F)(F)F)C2=C1CC(C)(C)CC2=O (stereo not drawn) | 10.9%
39 | O=C(c1ccccc1)N1CCN(C(=O)c2ccncc2)CC1 | 14.3%
40 | CCn1cc(C2C(C(=O)Nc3cc(C)ccn3)=C(C)NC3=C2C(=O)CC(C)(C)C3)c(C)n1 (stereo not drawn) | 11.3%
41 | CC(=O)N1N=C(c2cccnc2)OC1c1ccc(C(C)C)cc1 (stereo not drawn) | -30.1%
42 | COc1ccccc1N/C=C/c1onc(C)c1[N+](=O)[O-] | 1.63%
43 | O=c1c2cc(NC(=S)NCc3cccnc3)ccc2nc2n1CCCCC2 | -10.1%
44 | Cc1nc2ncnn2c(C)c1CCC(=O)N1CCN(c2ccccn2)CC1 | -33.3%
45 | O=C(Cn1ncc2c3ccccc3n(Cc3ccccc3)c2c1=O)NCCCN1CCCC1 | -72.5%
46 | CCOC(=O)c1c(CSC(=N)N)n(-c2ccccc2)c2cc(Br)c(OC(C)=O)cc12 | -77.9%
47 | C/C(Cl)=C/Cn1c(SCC(C)C)nc2c1c(=O)[nH]c(=O)n2C | 15.2%
48 | O=C(c1cc(-c2ccccc2)on1)N1CCCc2ccccc21 | -18.1%
49 | CCCCCCCSc1cc(OC)c(CCNC)cc1OC.O=C(O)/C=C\C(=O)O | -41.3%
50 | COc1ccccc1NC(=O)Cn1c(C)nc2c(sc(=S)n2Cc2ccco2)c1=O | -32.6%
51 | CC1(OC(=O)CCc2ccccc2)C(=O)C=C2C=C(c3ccc(C#N)cc3)N(Cc3ccco3)C=C2C1=O (stereo not drawn) | -38.9%
